Three compounds from PubChem BioAssay (EPA / NIEHS) can be followed below.

Molecules are shown by their SMILES. The source made the active and inactive calls. How the source made its calls: active means hit-call score of the fitted dose curve at least 0.9, where 1 is the maximum; inactive means score below 0.9.

Read-out in test [1]: C-C motif chemokine 2 (Homo sapiens) (UniProt P13500)
In words: BSK_KF3CT_MCP1: BioMAP Diversity Plus: KF3CT Assay for Monocyte Chemoattractant Protein 1 (MCP1/CCL2) Biomarker Activity (AID 2283073). As to conditions: primary human keratinocytes with fibroblasts; actives raise or lower the signal. The gist of the method:
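KF3CT skin co-culture (keratinocytes/foreskin fibroblasts), 24 h post-dose; MCP-1 by ELISA; gain/loss of signal fit bidirectionally vs DMSO baseline.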

Read-out in test [2]: urokinase plasminogen activator (uPA), PLAU (gene 5328)
In words: BSK_KF3CT_uPA: BioMAP Diversity Plus: KF3CT Assay for urokinase plasminogen activator (uPA) Biomarker Activity (AID 2283075). As to conditions: primary human keratinocytes with fibroblasts; actives raise or lower the signal. A digest of the protocol: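 Human keratinocyte plus foreskin fibroblast primary co-culture exposed to chemical for 24 h. uPA levels were quantified by ELISA, and activity was fitted bidirectionally against a DMSO negative-control baseline.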

Read-out in test [3]: CD40, CD40 (gene 958)
In words: BSK_LPS_CD40: BioMAP Diversity Plus: LPS Assay for CD40 Biomarker Activity (AID 2283076). The following applies: primary human HUVEC with PBMC; actives raise or lower the signal. A digest of the protocol: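 ELISA readout of CD40 in HUVEC/PBMC co-culture (BSK_LPS system), 24 h post-dosing; bidirectional curve fit, DMSO baseline; parallel SRB total-protein staining for cytotoxicity.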

Read-out in test [4]: E-selectin (Homo sapiens) (UniProt P16581)
Briefly: BSK_LPS_Eselectin: BioMAP Diversity Plus: LPS Assay for Eselectin Biomarker Activity (AID 2283077). The following applies: primary human HUVEC with PBMC; actives raise or lower the signal. The gist of the method: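 ELISA readout of E-selectin, 24 h post-dose, HUVEC + PBMC co-culture (LPS system). Gain or loss of signal vs DMSO baseline, bidirectional fit.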

Read-out in test [5]: Interleukin-8 (IL8), CXCL8 (gene 3576)
In words: BSK_LPS_IL8: BioMAP Diversity Plus: LPS Assay for Interleukin-8 (IL8) Biomarker Activity (AID 2283078). The following applies: primary human HUVEC with PBMC; actives raise or lower the signal. The gist of the method: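 HUVEC + PBMC co-culture, LPS-activated; test chemicals dosed, IL-8 read by ELISA at 24 h. Bidirectional curve fit vs DMSO baseline (gain or loss of signal).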

A short description of test [6]: BSK_LPS_SRB: Viability Assessment in the BioMAP Diversity Plus: LPS Assay (AID 2283079).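 Further: total protein by sulforhodamine B absorbance as a cytotoxicity measure; measured one day after compound addition; fitted in both directions against DMSO so loss or gain of signal counts.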 As to conditions: primary human HUVEC with PBMC. The gist of the method:
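HUVEC + PBMC co-culture, LPS-stimulated; compound 24 h. 10% TCA fix, 0.1% SRB stain, A560. Bidirectional fit vs DMSO.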

Read-out in test [7]: Monocyte Chemoattractant Protein-1 (MCP1), CCL2 (gene 6347)
Briefly: BSK_LPS_MCP1: BioMAP Diversity Plus: LPS Assay for Monocyte Chemoattractant Protein-1 (MCP1) Biomarker Activity (AID 2283081).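 On AC50: secreted MCP-1 protein quantified by ELISA in culture supernatant.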 The following applies: primary human HUVEC with PBMC; actives raise or lower the signal. A digest of the protocol:
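ELISA read-out of MCP-1 after 24 h chemical dosing of a human umbilical vein endothelial cell/peripheral blood mononuclear cell co-culture stimulated with LPS. Gain or loss of signal fitted relative to DMSO controls.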

Test [8] is described as follows: BSK_LPS_PGE2: BioMAP Diversity Plus: LPS Assay for Prostaglandin E2 (PGE2) Biomarker Activity (AID 2283082). As to conditions: primary human HUVEC with PBMC; actives raise or lower the signal. A digest of the protocol: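 HUVEC plus human PBMC co-culture stimulated with LPS; secreted PGE2 quantified by ELISA 24 h after chemical dosing. Activity fitted bidirectionally against DMSO baseline; parallel SRB staining (0.1% SRB after 10% TCA fixation, 560 nm) flags overt cytotoxicity.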

Read-out in test [9]: Macrophage colony-stimulating factor (MCSF), CSF1 (gene 1435)
Briefly: BSK_LPS_MCSF: BioMAP Diversity Plus: LPS Assay for Macrophage colony-stimulating factor (MCSF) Biomarker Activity (AID 2283083). The following applies: primary human HUVEC with PBMC; actives raise or lower the signal. The gist of the method:
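HUVEC + PBMC co-culture (human primary), 24 h post-dose; M-CSF by ELISA; gain/loss of signal fitted bidirectionally vs DMSO baseline.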

Read-out in test [10]: Tissue Factor, F3 (gene 2152)
Briefly: BSK_LPS_TissueFactor: BioMAP Diversity Plus: LPS Assay for Tissue Factor Biomarker Activity (AID 2283084). As to conditions: primary human HUVEC with PBMC; actives raise or lower the signal. The gist of the method:
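HUVEC/PBMC co-culture, LPS-activated; CD142 ELISA read 24 h post-dose; bidirectional curve fit vs DMSO negative control.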

Read-out in test [11]: Tumor necrosis factor (Homo sapiens) (UniProt P01375)
In words: BSK_LPS_TNFa: BioMAP Diversity Plus: LPS Assay for Tumour Necrosis Factor alpha (TNFa) Biomarker Activity (AID 2283085). As to conditions: primary human HUVEC with PBMC; actives raise or lower the signal. A digest of the protocol:
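Human umbilical vein endothelial cells co-cultured with PBMC and stimulated with LPS. TNFa was measured by ELISA 24 h after chemical dosing, fitted bidirectionally relative to DMSO.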

Read-out in test [12]: Vascular cell adhesion molecule 1 (VCAM1), VCAM1 (gene 7412)
Briefly: BSK_LPS_VCAM1: BioMAP Diversity Plus: LPS Assay for Vascular cell adhesion molecule 1 (VCAM1) Biomarker Activity (AID 2283086). The following applies: primary human HUVEC with PBMC; actives raise or lower the signal. A digest of the protocol:
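Human umbilical vein endothelial cells co-cultured with PBMC and stimulated with LPS; VCAM-1 measured by ELISA 24 h after dosing. Bidirectional curve fitting against DMSO baseline; cytotoxicity tracked in parallel by SRB total-protein staining.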

Read-out in a further test: CD38, CD38 (gene 952)
In words: BSK_SAg_CD38: BioMAP Diversity Plus: SAg Assay for CD38 Biomarker Activity (AID 2283087). As to conditions: primary human HUVEC with PBMC; actives raise or lower the signal. The gist of the method:
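Human HUVEC plus PBMC co-culture stimulated with superantigen; CD38 measured by ELISA 24 h after chemical dosing. Fluorescence read-out, bidirectional fit against DMSO; cytotoxicity tracked in parallel by SRB and Alamar Blue.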

Read-out in test [13]: CD40, CD40 (gene 958)
In words: BSK_SAg_CD40: BioMAP Diversity Plus: SAg Assay for CD40 Biomarker Activity (AID 2283088). The following applies: primary human HUVEC with PBMC; actives raise or lower the signal. A digest of the protocol:
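HUVEC/PBMC co-culture, 24 h post-dose; CD40 by ELISA, fluorescence intensity; bidirectional fit vs DMSO negative control.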

Read-out in another test: CD69, CD69 (gene 969)
Briefly: BSK_SAg_CD69: BioMAP Diversity Plus: SAg Assay for CD69 Biomarker Activity (AID 2283089).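 On AC50: cell surface CD69 protein quantified by ELISA with fluorescence detection.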 The following applies: primary human HUVEC with PBMC; actives raise or lower the signal. The gist of the method:
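Values derive from bidirectional fitting relative to DMSO vehicle. Cells: umbilical vein endothelium plus peripheral blood mononuclear cells, treated 24 h before fluorescent ELISA for CD69.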

Read-out in test [14]: Monocyte Chemoattractant Protein-1 (MCP1), CCL2 (gene 6347)
Briefly: BSK_SAg_MCP1: BioMAP Diversity Plus: SAg Assay for Monocyte Chemoattractant Protein-1 (MCP1) Biomarker Activity (AID 2283090). As to conditions: primary human HUVEC with PBMC; actives raise or lower the signal. The gist of the method:
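MCP-1 levels in the endothelial–PBMC SAg co-culture were quantified by ELISA at 24 h post-dosing; both increases and decreases versus DMSO scored. Cytotoxicity monitored by SRB total protein in parallel cultures.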

Read-out in test [15]: E-selectin (Homo sapiens) (UniProt P16581)
Briefly: BSK_SAg_Eselectin: BioMAP Diversity Plus: SAg Assay for Eselectin Biomarker Activity (AID 2283091). As to conditions: primary human HUVEC with PBMC; actives raise or lower the signal. The gist of the method: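 E-selectin ELISA readout at 24 h post-dosing in human umbilical vein endothelial cell/PBMC co-culture; gain or loss of signal fitted relative to DMSO baseline.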

Read-out in test [16]: Monokine induced gamma interferon (MIG), CXCL9 (gene 4283)
In words: BSK_SAg_MIG: BioMAP Diversity Plus: SAg Assay for Monokine induced gamma interferon (MIG) Biomarker Activity (AID 2283092). The following applies: primary human HUVEC with PBMC; actives raise or lower the signal. A digest of the protocol:
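Values reflect bidirectional fitting of ELISA-measured MIG against DMSO vehicle, taken 24 h after dosing of a co-culture of human umbilical vein endothelial cells and peripheral blood mononuclear cells.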

Read-out in test [17]: Interleukin-1 alpha (IL1a), IL1A (gene 3552)
Briefly: BSK_LPS_IL1a: BioMAP Diversity Plus: LPS Assay for Interleukin-1 alpha (IL1a) Biomarker Activity (AID 2283080). The following applies: primary human HUVEC with PBMC; actives raise or lower the signal. The gist of the method: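 HUVEC/PBMC co-culture, LPS system; 24 h after dosing; IL-1a by ELISA; gain or loss of signal fitted bidirectionally vs DMSO baseline.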

Chain of E-selectin (Homo sapiens) (P16581 whole entry, looked up): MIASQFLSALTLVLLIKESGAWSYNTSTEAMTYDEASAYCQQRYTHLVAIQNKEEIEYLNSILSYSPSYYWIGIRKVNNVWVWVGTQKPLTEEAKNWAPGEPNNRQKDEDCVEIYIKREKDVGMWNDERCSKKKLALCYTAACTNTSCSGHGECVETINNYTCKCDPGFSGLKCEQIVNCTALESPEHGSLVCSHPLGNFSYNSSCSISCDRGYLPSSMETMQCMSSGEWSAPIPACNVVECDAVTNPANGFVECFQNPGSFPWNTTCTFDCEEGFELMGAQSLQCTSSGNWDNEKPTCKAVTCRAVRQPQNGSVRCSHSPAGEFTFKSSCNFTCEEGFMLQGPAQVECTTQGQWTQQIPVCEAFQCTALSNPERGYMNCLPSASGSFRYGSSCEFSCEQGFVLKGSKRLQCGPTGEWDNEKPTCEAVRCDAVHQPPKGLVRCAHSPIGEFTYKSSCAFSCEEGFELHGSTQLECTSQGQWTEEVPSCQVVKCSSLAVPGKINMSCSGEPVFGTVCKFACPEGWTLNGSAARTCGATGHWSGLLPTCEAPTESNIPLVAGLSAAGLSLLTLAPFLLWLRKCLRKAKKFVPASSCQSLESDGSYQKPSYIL
Chain of Tumor necrosis factor (Homo sapiens) (P01375 whole entry, looked up): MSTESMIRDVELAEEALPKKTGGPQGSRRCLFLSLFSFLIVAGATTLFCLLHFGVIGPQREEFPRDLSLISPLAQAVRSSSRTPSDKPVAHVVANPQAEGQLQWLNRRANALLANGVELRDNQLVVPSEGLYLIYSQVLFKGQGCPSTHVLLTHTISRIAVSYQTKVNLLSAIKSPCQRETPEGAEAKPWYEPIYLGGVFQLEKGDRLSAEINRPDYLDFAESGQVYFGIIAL

`O=C(O)C[C@H](O)C[C@H](O)/C=C/c1c(C2CC2)nc2ccccc2c1-c1ccc(F)cc1`: the outcome in test [1] is “inactive”; in test [2], “inactive”; with CD40, CD40 (gene 958) [3], “inactive”; in test [7], “inactive”; in test [8], “inactive”; in [9] it was “inactive”. Moreover, the outcome in test [10] is “inactive”; in [12], “inactive”; with CD38, CD38 (gene 952), “inactive”; in test [14], “inactive”; in [16], “inactive”. Also, the AC50 (usually the concentration giving half of the maximal activity seen) in test [4] was 0.0822 µM (active); in test [5], 0.992 µM (active); in test [6], 0.256 µM (active); in [11] it was 3.17 µM (active); with CD40, CD40 (gene 958) [13] it was 0.216 µM (active); with CD69, CD69 (gene 969), 0.109 µM (active). For the same compound, the concentration at half-maximal activity (AC50) in [15] is 0.00197 µM (active).

Consider `CC(=O)OCCC(C)CC(C)(C)C` (stereo unspecified), for which the outcome in test [1] was “inactive”; in test [2], “inactive”; in the test with CD40, CD40 (gene 958) [3], “inactive”; in test [4] it was “inactive”; in [5], “inactive”; in test [6], “inactive”. In addition, the outcome in test [17], in [7], in test [8], in test [9], in [10] and in [11] was inactive. The outcome was “inactive” in test [12]; “inactive” with CD38, CD38 (gene 952); “inactive” with CD40, CD40 (gene 958) [13]; “inactive” with CD69, CD69 (gene 969); “inactive” in test [14]; “inactive” in [15]. For the same compound, in test [16], the result was inactive.

Regarding `C=C(C)C(=O)O[C@H]1C[C@@H]2CC[C@@]1(C)C2(C)C`, the AC50 is 12.8 µM (active) in test [1]; 13.8 µM (active) in test [2]; 27.8 µM (active) in the test with CD40, CD40 (gene 958) [3]; 29.6 µM (active) in [4]; 31.2 µM (active) in [5]; 30.4 µM (active) in test [6]. Besides, the concentration at half-maximal activity (AC50) in [17] is 25.8 µM (active); in test [7], 31.1 µM (active); in test [9] it was 29.9 µM (active); in [10] it was 36.8 µM (active); in [12], 30.6 µM (active); in the test with CD38, CD38 (gene 952) it was 33.8 µM (active). For the same compound, the AC50 in the test with CD40, CD40 (gene 958) [13] was 31.8 µM (active); with CD69, CD69 (gene 969) it was 30.8 µM (active); in [14], 34.1 µM (active); in [15] it was 34 µM (active); in [16] it was 36.3 µM (active). Moreover, the result in test [8] and in test [11] was inactive.
